Screens as filed in PubChem.
The sample as a whole holds a higher share of hits than the screen did.
S aureus helic: inhibitors of S. aureus replicative helicase, primary screen, biochemical, fluorescence unwinding readout | replicative DNA helicase (DnaC/DnaB), Staphylococcus aureus | purified S. aureus helicase, fluorescence unwinding assay | inhibition, % (concentration not given with the values) | 120,000 tested, 0.05% active | AID 485395, 2010; in the data active = inhibition above about 25%, passing the limit was not always enough
Sa growth 42C: S. aureus growth inhibition at 42 and 30 °C, primary screen, LtaS inhibitor project, RN4220, two temperatures; OD600, 20 h, 42 °C; active compounds read low; relative growth, % (no concentration beside the values); 170,000 tested, 0.53% active; AID 720641, 2013;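 active = relative growth at most 50% at the other temperature and 20+ points below 30 °C, or under 10% at both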
Hits are given with their value; 0 = inactive; - = no result given; ! = repeats disagree.

SMILES	S aureus helic	Sa growth 42C
Clc1ccc(/C=N/c2ccccn2)cc1	0	1.3
Cc1ccc(-c2ccc(O)cc2)cc1	0	46.9
CCCCC(=O)Nc1nnc(-c2ccc(Cl)cc2)o1	0	-0.3
CC1CCCC(C)N1C(=O)COc1ccc(C(=O)N/N=C/c2ccncc2)cc1 (stereo not drawn)	0	0
CCN(CC)C(=O)C1CCN(Cc2ccc(Br)cc2)CC1	0	0
O=C(Nc1ccccc1)Nc1ccc2snnc2c1	0	0
Cc1cccc(C)c1NC(=S)N1CCCc2cccc(C)c21	-	0
CCc1nnc(NC(=O)c2nc(S(=O)(=O)Cc3ccc(C)cc3)ncc2Cl)s1	-	0
CS(=O)(=O)c1ncc(Cl)c(C(=O)Nc2cccc(Cl)c2)n1	0	0.2
CC1=C(C(=O)O)N2C(=O)[C@@H](NC(=O)[C@H](N)c3ccccc3)[C@H]2SC1	-	0
COc1cc(Cl)c(C)cc1NC(=O)c1sc2nc3n(c(=O)c2c1C)CCCCC3	-	0
CCCC1CCC(c2ccc(C(N)=O)cc2)CC1 (stereo not drawn)	0	0
CCc1nnc(NS(=O)(=O)c2ccc(N)cc2)s1	0	9.7
c1ccc(-n2nnnc2OCCOc2nnnn2-c2ccccc2)cc1	0	0
CO[C@@]1(NC(=O)CSCC#N)C(=O)N2C(C(=O)O)=C(CSc3nnnn3C)CSC21 (stereo partly drawn)	-	-0.6
O=C1CC2(CC(=O)Oc3cc(O)ccc32)c2ccc(O)cc2O1	0	0
Cc1oc2c(c1C(=O)O)C(=O)c1ccccc1C2=O	0	0
COc1ccc(N2CCN(C(=O)C3c4ccccc4C(=O)N4CCc5cc(OC)c(OC)cc5C34)CC2)cc1 (stereo not drawn)	0	0
CC1=NN(c2ccccc2)C(=O)C1/C=C1\C(=O)NC(=O)N(c2ccccc2)C1=O (stereo not drawn)	0	0
COc1ccc(C)cc1NC(=O)c1noc2c1CSc1ccccc1-2	-	0
O=C(O)c1ccc(-c2cccc(C(F)(F)F)c2)o1	0	45
Cc1cccc(Cn2nnc3c(=O)[nH]c(C4CCN(C(=O)c5ccc(F)cc5)CC4)nc32)c1	-	2.7
CC1(C)Cc2ccccc2CN1C(=O)c1ccccc1	0	0
O=C(NCC(c1ccc2c(c1)OCO2)N1CCN(c2ccccc2)CC1)c1ccc(F)c(F)c1 (stereo not drawn)	-	0
CCOc1cccc(OCC)c2c(C)[n+](C)c(C)c1-2	58.0	0
SMILES	S aureus helic	Sa growth 42C
Cc1noc(C)c1C(=O)Nc1nnc(SCc2ccc(Cl)cc2)s1	0	4.9
CCOc1ccc(Cn2nnc3c(=O)[nH]c(C4CCN(C(=O)c5ccccc5)CC4)nc32)cc1	-	-0.3
CCC(C)S(=O)(=O)c1oc(-c2ccc(F)cc2)nc1S(=O)(=O)c1ccc(C)cc1 (stereo not drawn)	0	0
NC(=S)COc1ccc(F)cc1	25.0	0
CCC/C(O)=C1\C(=O)CC(C)(C)CC1=Nc1ccncc1	0	0
COc1ccc(C(=O)NCC(c2ccc3c(c2)OCO3)N2CCOCC2)cc1 (stereo not drawn)	-	0
Cc1noc(C)c1NC(=O)Nc1cc(C(F)(F)F)cc(C(F)(F)F)c1	0	5.2
Cc1cc(Br)ccc1NC(=S)Nc1cccc(NC(=O)c2ccccc2O)c1	-	0
Cc1nc(-c2ccccn2)nc(SCC(=O)c2ccccc2)c1Cl	-	0
Cc1ccc(CSc2nc(-c3cccs3)ccc2C#N)cc1	-	0
O=C(O)CC(NS(=O)(=O)c1cccc2nsnc12)C(=O)O (stereo not drawn)	0	0
Cc1ccc(-c2nc3cccc(C)n3c2Nc2ccc3c(c2)OCO3)o1	-	2.2
CC1CCCCC1NS(=O)(=O)c1ccc(Cl)cc1 (stereo not drawn)	0	0
O=C(CCc1ccccc1)Nc1nnc(-c2ccccc2)o1	0	-
Cc1noc(C)c1COC(=O)Cc1ccc(Cl)cc1	0	0
O/N=C/c1ccc(Cl)cc1	0	0
O=c1cc(-c2ccccc2)[nH]n1-c1nc2ccccc2[nH]1	0	7.5
N#CC(C#N)=NNc1ccc2c(c1)OCCO2	0	-0.1
COc1ccc(/C=N/N2CCN(C)CC2)cc1	0	0
c1ccc(-n2nnnc2Oc2cccc3cccnc23)cc1	0	-0.3
CCN(CC)C(=O)Cn1c(=O)n(-c2ccc(C)c(C)c2)c(=O)c2c(C)c(C(=O)N(CC)CC)sc21	-	0
Clc1ccc(-c2cnc3nonc3n2)cc1	0	0.0
OCc1ccc(OCc2ccc(F)cc2)cc1	-	0
CC[n+]1ccc(C)c2ccccc21	0	0
CC1CCC(C(C)C)C(NC(=S)Nc2cccc(F)c2)C1 (stereo not drawn)	-	-0.8
SMILES	S aureus helic	Sa growth 42C
CC1CCCCN1C(=O)c1cc2c(=O)oc3ccccc3c2s1 (stereo not drawn)	0	0
O=C(Cn1c(C(=O)N2CCOCC2)cc2sccc21)c1ccccc1	0	0
CCN1CCN(c2ccc(Nc3ccnc4cc5ccccc5cc34)cc2)CC1	48	0
CCc1cc2c3c([nH]c2cc1S(=O)(=O)NC(C)CC)CCCC3=O (stereo not drawn)	0	0
O=C1CNCCN1C1CCCCC1	0	0
CC(C)CS(=O)(=O)c1oc(-c2cccs2)nc1S(=O)(=O)c1ccccc1	0	23.4
CC1=CC(C)=NC2Nc3c(C)cc(C)cc3C(=N)C12 (stereo not drawn)	66	0
CCCn1c(NCc2sccc2C)nc2ccccc21	0	0
Cc1ccc(C(=O)OC2=C(c3ccccc3)C(=O)c3ccccc3C2=O)cc1	0	0
Cc1nn(-c2nc3ccccc3[nH]2)c(N)c1-c1ccccc1	0	0
O=C(O)Cc1coc(-c2ccc(F)cc2)n1	0	0
NS(=O)(=O)c1ccc(CCNC(=S)NC2CCCC2)cc1	0	0
COc1ccc(CCn2c(=S)[nH]c3nccnc3c2=O)cc1OC	0	0
COc1cccc(Cn2nnc3c(=O)[nH]c(C4CCCN(C(=O)c5ccc(C)cc5)C4)nc32)c1 (stereo not drawn)	-	0
CCCCS(=O)(=O)c1oc(-c2cccs2)nc1S(=O)(=O)c1ccc(F)cc1	-	0
COc1ccc(CNC(=O)C2CCCN(S(=O)(=O)c3ccc4c(c3)CCCN4C(C)=O)C2)cc1 (stereo not drawn)	-	0
COc1ccc(C2=Nn3c([n+](C)c4ccccc43)SC2)cc1	0	1.4
CCN(CC)S(=O)(=O)c1ccc(Cl)c(C(=O)Oc2ccc(C)cc2-n2nc3ccccc3n2)c1	0	0
Cc1ccc(Cn2c(C(C)O)nc3ccccc32)cc1 (stereo not drawn)	0	-
COc1cc(CC(=O)OCC(N)=O)cc(OC)c1OC	0	0
c1ccc(Nc2nc3nonc3nc2Nc2ccccc2)cc1	0	-1.6
CC(C)c1cccc(C(C)C)c1N1C(=O)C=CC1=O	-	6.7
C=CCSc1ncc2c(=S)[nH]c(=S)[nH]c2n1	-	0.0
O=C(Nc1ccc(Cl)cc1)Oc1ccccc1N1CCSCC1	-	0
Cn1c(=O)c2nc(SCC(N)=O)n(C)c2n(C)c1=O	0	0
CCCCc1nn2c(=O)cc(COC(=O)c3ccc(NC(=O)c4ccccc4Cl)cc3)nc2s1	-	0
COc1cc2c(C(=O)N3CCN(c4cccc(C)c4)C(C)C3)cn(CC(C)C)c(=O)c2cc1OC (stereo not drawn)	-	0
COc1ccc(C2=Nn3c(nc4sc5c(c4c3=O)CCCC5)SC2)cc1	-	0
C=CCN(CC=C)Cn1nc(-c2c[nH]c3ccccc23)oc1=S	0	43
